# BaF3 tox = parental Ba/F3 viability inhibition as JAK2V617F counter-screen | CellTiter-Glo ATP luminescence | inhibition, % at 5.6 µM | 1.1% of 220,000 active;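 active = inhibition above a per-campaign cutoff, the mean inhibition of all tested compounds plus 3 SD, cut at about 27% in these data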
# KLF5 inhibitor = inhibitors of KLF5 expression; DLD-1 KLF5 promoter-luciferase reporter, luminescence; inhibition, % at 5 µM; 0.23% of 290,000 active; AID 1700;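 active = inhibition above a per-plate limit of that plate's mean compound inhibition plus 3 SD, cut at about 60% in these data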;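 note: higher means less KLF5 promoter-driven luciferase light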
# APP 5UTR inh = APP translation inhibition; SH-SY5Y APP 5'UTR-luciferase reporter, luminescence; inhibition, % at 2 µM; 0.82% of 190,000 active; AID 1285;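 active = inhibition above a set limit, derived from the sample mean plus 3 SD, cut at about 45% in these data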
# IEC-6 tox-1 = kills IEC-6 intestinal cells in KLF5 counter-screen. 0.78% of 290,000 active. AID 1825. IEC-6 cytotoxicity, luminescence viability. inhibition, % at 5 µM; in the data active = inhibition above about 22%
# Ba/F3 V617F tox = loss of viability in JAK2V617F-driven Ba/F3 cells. 1.1% of 220,000 active. Ba/F3 EpoR-JAK2V617F viability, ATP luminescence. inhibition, % at 5.6 µM;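 active = inhibition above the campaign mean plus 3 SD over all tested compounds, cut at about 24% in these data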;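 note: cytokine-independent growth of Ba/F3 cells driven by EpoR plus mutant JAK2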
# KLF5 confirm = KLF5 inhibition, confirmation assay. shares compounds with KLF5 inhibitor. DLD-1 KLF5 promoter firefly luciferase reporter, luminescence. inhibition, % at 4 µM. 79% of 610 active;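 active = inhibition above a set limit taken from the earlier primary screen, cut at about 63% in these data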
# IEC-6 tox-2 = counter-screen for KLF5 inhibitors: cytotoxicity in rat IEC-6 cells | IEC-6 rat intestinal cells, viability luminescence | 56% of 610 active | shares compounds with KLF5 inhibitor | inhibition, % at 4 µM; in the data active = inhibition above about 23%;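 note: cells exposed to compounds for 48 hours before viability read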
# Hits are given with their value; . = inactive; / = no result given. This is a sample that favours compounds with a hit; in the whole collection about 1.9% have one here.
SMILES,BaF3 tox,KLF5 inhibitor,APP 5UTR inh,IEC-6 tox-1,Ba/F3 V617F tox,KLF5 confirm,IEC-6 tox-2
Clc1ccc2c(c1)C(C1=NCCN1)c1ccccc1CS2 (centres undefined),69.7,80.2,96.8,65.8,76.2,89.8,45.9
Cc1ccc(C(=O)O/N=C(\N)c2ccccn2)c(C)c1,/,108.0,/,.,/,104.5,.
O=C(NC(Cc1ccccc1)c1ccc2c(c1)OCCCO2)c1ccccc1 (centres undefined),.,.,.,.,.,/,/
O=C(c1cccs1)N1CCCC(c2nc3c(nnn3Cc3ccc(F)cc3)c(=O)[nH]2)C1 (centres undefined),/,.,/,.,/,/,/
Cc1cc(C(C)(C)C)ccc1OCCCCN1CCCC1,.,.,.,.,.,/,/
O=C(O)c1ccc(N/N=C/c2ccc3nccnc3c2)cc1,.,98.0,/,.,.,103.2,.
O=C(Nc1cccc(O)c1)c1cc(-c2ccc3c(c2)OCO3)on1,/,83.4,/,.,/,71.8,.
COc1ccc(NC(=O)Cc2ccccc2)cn1,.,.,.,.,.,/,/
Nc1c(C(=O)Nc2cccc(C(=O)O)c2)sc2nc3c(cc12)CCCC3,/,84,/,.,/,90,.
COc1ccc(/C=N/NC(=O)CCn2c3ccccc3c3ccccc32)cc1O,70.6,73.5,86.8,.,77.8,79.3,.
Cc1cc(/C=N/Nc2nc(N)ncc2[N+](=O)[O-])c(C)n1-c1ccccc1F,.,77.5,/,.,.,94.1,.
N#Cc1ccccc1NC(=O)CSc1nccn1CCc1ccccc1,.,.,.,.,.,/,/
NS(=O)(=O)c1ccc(NS(=O)(=O)c2ccc(C3CNC(=O)C3)cc2)cc1 (centres undefined),/,.,/,.,/,/,/
Cc1ccc(C(=O)Nc2cnc3ccccc3c2)cc1,.,96.9,.,.,.,104.6,.
CCN(CCn1cccn1)C(=O)c1cc(COc2c(F)cccc2F)on1,.,.,.,.,.,/,/
Cc1ccc(C(=O)Nc2nc3ccccc3[nH]2)cc1,/,85.6,/,.,/,66.0,.
CNC(=O)Nc1ccccc1F,.,.,.,.,.,/,/
COc1cc(OC)cc(N(C(=O)CNC(=O)c2ccco2)C(C(=O)NCC2CCCO2)c2ccccc2)c1 (centres undefined),/,65.4,/,.,/,.,.
O=C(N/N=C/c1cccs1)c1cc(-c2ccncc2)nc2ccccc12,73,75,95,72,69,83,60
O=C(CN1C(=O)c2ccccc2S1(=O)=O)c1ccc2c(c1)OCCCO2,.,101.1,/,.,.,108.5,.
Cc1cccc(OCC(=O)Nc2cc(NC(=O)COc3cccc(C)c3C)cc(C(=O)O)c2)c1C,/,.,/,.,/,/,/
Cn1nnc(C(O)CN2CCOCC2)n1 (centres undefined),.,.,.,.,.,/,/
Cc1nn(C(C)(C)C)c(C)c1/C=N/OC(=O)Nc1ccc(Cl)cc1,.,97.6,/,.,.,105.4,.
COc1cc(OC)c2cc(C(=O)N/N=C/c3ccccc3O)[nH]c2c1,/,83.8,/,.,/,.,.
O=C(NC1CCCC1)c1cc(S(=O)(=O)N2CCOCC2)c(Cl)cc1Cl,.,.,.,.,.,/,/
SMILES,BaF3 tox,KLF5 inhibitor,APP 5UTR inh,IEC-6 tox-1,Ba/F3 V617F tox,KLF5 confirm,IEC-6 tox-2
Cc1cccc(NC(=S)/N=C(\N)Nc2nc(C)c3cc(C)ccc3n2)c1,.,.,.,.,.,/,/
COc1ccc(C(=O)Nc2nc3ccccc3[nH]2)cc1,/,65.4,/,.,/,.,.
C=CCSc1nc2sc(C)c(C)c2c(=O)n1CC=C,.,.,.,.,.,/,/
COc1cccc(/C=N/NC(=O)CNC(=O)c2ccc3c(c2)OCCO3)c1O,.,.,.,.,.,/,/
COc1ccc(C2c3c(-c4ccccc4)n[nH]c3C(=O)N2c2ccc(C(=O)O)cc2)cc1 (centres undefined),.,.,/,.,.,/,/
CCC1C/C(=C\c2cc(OC)c(OC)cc2OC)C(=O)/C(=C/c2cc(OC)c(OC)cc2OC)C1 (centres undefined),/,.,/,.,/,/,/
C=CCn1c(-c2ccccc2)nc2nc3ccccc3nc21,.,.,.,.,.,/,/
Cc1ccccc1OCC(=O)Nc1cccc(C(=O)O)c1,.,95,68,.,.,96,.
C/C(=N\Nc1ccc2nncn2n1)c1ccccn1,68.6,67.8,/,.,75.9,76.2,82.9
Oc1ccccc1/C=N/Nc1ccccc1,.,.,.,.,.,/,/
CCOC(=O)c1sc(NC(=O)c2cc3c(s2)CCC(C)C3)nc1C (centres undefined),.,86,.,.,.,88,.
O=C(NCCCO)c1cc2ccccc2[nH]1,.,.,.,.,.,/,/
CCC(=O)NC(=S)NNC(=O)c1ccc(OC)cc1,.,.,.,.,.,/,/
O=C1CCCc2nc3c(cc21)C(O)Oc1ccccc1-3 (centres undefined),.,110,.,.,.,.,.
COc1cc(/C=N/NS(=O)(=O)c2ccc(C)cc2)ccc1OCc1ccc(C(=O)O)cc1,.,78,.,.,.,.,.
O=c1[nH]c(=O)n([C@H]2C[C@H](O)[C@@H](CO)O2)cc1F,97.5,62.3,69.0,93.8,99.5,.,87.2
Clc1ccc2c(c1)[C@H]1OCC[C@H]1[C@@H](c1ccco1)N2,.,.,.,.,.,/,/
Clc1ccc(CSc2nnc(-c3ccc4c(c3)OCO4)o2)cc1,.,.,.,.,.,/,/
COCCCNC(=S)N/N=C/c1ccc(O)cc1O,.,.,/,.,.,/,/
CCOc1ccc(N(C(=O)Nc2ccccc2)C2=NCCC2)cc1,.,.,.,.,.,/,/
CCOc1ccc(NC(=O)c2ccccn2)cc1,.,79,.,.,.,.,.
CCN(CC)CCn1nc(C)nc1-c1ccccc1O,.,.,.,.,.,/,/
COC(=O)c1nn(-c2ccc3c(c2)CCN3C(C)=O)cc1O,.,75,.,.,.,78,.
COc1cc(/C=C/[N+](=O)[O-])ccc1OCc1cccc(C(=O)O)c1,.,71.3,57.9,.,.,67.5,.
O=[N+]([O-])c1cc(CN2CCN(c3ccccc3)CC2)c(O)c2ncccc12,76,76,80,52,74,89,77
SMILES,BaF3 tox,KLF5 inhibitor,APP 5UTR inh,IEC-6 tox-1,Ba/F3 V617F tox,KLF5 confirm,IEC-6 tox-2
COc1cccc(N2CC(C(=O)Nc3ccc(F)cc3)CC2=O)c1 (centres undefined),/,.,/,.,/,/,/
COc1cccc(Oc2ccc(S(=O)(=O)N3CCCC3)cc2[N+](=O)[O-])c1,/,.,/,.,/,/,/
COc1ccccc1-c1nnc2n1N=C(c1ccc(O)c(O)c1)CS2,91.9,79.5,94.6,.,95.0,91.7,.
CC(=O)c1ccc(NC(=O)C(C)OC(=O)C(C)Oc2cccc(C)c2)cc1 (centres undefined),.,.,.,.,.,/,/
O=C(CN1C(=O)c2ccccc2S1(=O)=O)c1ccc(Cl)cc1Cl,/,83.7,/,.,/,83.3,.
CCc1ccn2cc(-c3ccc4c(c3)OCO4)nc2c1,.,66.2,/,.,.,62.4,.
COCC(=O)OCc1cc2cccc(C)c2[nH]c1=O,.,.,/,.,.,/,/
CCn1cnc2c1c(=O)n(Cc1nnc3n1-c1ccccc1SC3)c(=O)n2Cc1ccccc1,.,.,.,.,.,/,/
CCC(Oc1ccccc1)C(=O)Nc1cc(C)on1 (centres undefined),.,.,.,.,.,/,/
CCOc1ccc(NC(=O)Nc2cccc(C(=O)O)c2)cc1,.,94,70,.,.,101,.

# High-throughput results (PubChem)
